{"source": "the supplement of paper PMC10849652", "assay_in_all_cases": "log2 fold change, soluble protein after heating vs DMSO (PISA); higher = thermal stabilisation; K562 lysate, 10 uM; active = over 0.2 and 3.5 SD of the protein, either way, in both replicates (recomputed)", "key": {"[1]": {"compound": "NCC(=O)Nc1ccc(-n2nc(C(F)(F)F)cc2-c2ccc3c(ccc4ccccc43)c2)cc1", "method_in_brief": "(§1)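 K562 pellets were dounce-homogenised in PBS pH 7.4 with 1 mM MgCl2, and the crude extract at 1 mg/mL protein was treated with 10 μM compound for 30 min. Aliquots were heated for 3 min across 48°C-58°C, pooled, and brought to 0.5% NP-40 at 4°C; soluble protein was the supernatant after 21,000xg for 90 min. Soluble protein was quantified by TMTpro 16plex LC-MS/MS with channel sums equalised, and reported as log2 fold change in thermal stability against DMSO controls, with values from duplicates.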"}, "[2]": {"compound": "O=C1NC(=O)C(c2cnc3ccccn23)=C1c1cn2c3c(cc(F)cc13)CN(C(=O)N1CCCCC1)CC2", "method_in_brief": "as §1"}, "entospletinib": {"compound": "c1cn2cc(-c3ccc4cn[nH]c4c3)nc(Nc3ccc(N4CCOCC4)cc3)c2n1 [entospletinib]", "method_in_brief": "as §1"}, "vorinostat": {"compound": "O=C(CCCCCCC(=O)Nc1ccccc1)NO [vorinostat]", "method_in_brief": "as §1"}, "silmitasertib": {"compound": "O=C(O)c1ccc2c(c1)nc(Nc1cccc(Cl)c1)c1ccncc12 [silmitasertib]", "method_in_brief": "as §1"}}, "note": "Targets with a hit are over-represented here; the source holds about 8,800 in all. About 0.5% of all pairs of compound and target were hits. A number with no mark means an inactive call.", "data": [{"target": "MYLK (UniProt Q15746)", "values": [{"measurement": "log2 fold change", "setting": "[1]", "result": -0.312}, {"measurement": "log2 fold change", "setting": "[2]", "result": -0.294}, {"measurement": "log2 fold change", "setting": "entospletinib", "result": -0.096}]}, {"target": "NOCT (UniProt Q9UK39)", "sequence (Q9UK39 whole entry, looked up)": "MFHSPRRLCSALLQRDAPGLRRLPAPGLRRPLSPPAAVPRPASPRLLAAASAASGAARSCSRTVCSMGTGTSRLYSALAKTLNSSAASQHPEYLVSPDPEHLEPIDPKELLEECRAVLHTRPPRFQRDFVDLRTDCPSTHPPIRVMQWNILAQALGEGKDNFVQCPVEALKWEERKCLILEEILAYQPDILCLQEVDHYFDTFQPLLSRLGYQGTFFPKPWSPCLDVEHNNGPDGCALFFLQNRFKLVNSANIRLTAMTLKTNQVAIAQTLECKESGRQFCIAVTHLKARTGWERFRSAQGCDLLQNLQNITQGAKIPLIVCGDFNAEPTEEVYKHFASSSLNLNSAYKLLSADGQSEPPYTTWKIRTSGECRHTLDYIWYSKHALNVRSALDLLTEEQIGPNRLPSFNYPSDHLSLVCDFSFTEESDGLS", "values": [{"measurement": "log2 fold change", "setting": "vorinostat", "result": "-0.886 (active)"}, {"measurement": "log2 fold change", "setting": "silmitasertib", "result": 0.004}, {"measurement": "log2 fold change", "setting": "[2]", "result": -0.036}, {"measurement": "log2 fold change", "setting": "entospletinib", "result": -0.301}]}, {"target": "P2RY1 (UniProt P47900)", "sequence (P47900 whole entry, looked up)": "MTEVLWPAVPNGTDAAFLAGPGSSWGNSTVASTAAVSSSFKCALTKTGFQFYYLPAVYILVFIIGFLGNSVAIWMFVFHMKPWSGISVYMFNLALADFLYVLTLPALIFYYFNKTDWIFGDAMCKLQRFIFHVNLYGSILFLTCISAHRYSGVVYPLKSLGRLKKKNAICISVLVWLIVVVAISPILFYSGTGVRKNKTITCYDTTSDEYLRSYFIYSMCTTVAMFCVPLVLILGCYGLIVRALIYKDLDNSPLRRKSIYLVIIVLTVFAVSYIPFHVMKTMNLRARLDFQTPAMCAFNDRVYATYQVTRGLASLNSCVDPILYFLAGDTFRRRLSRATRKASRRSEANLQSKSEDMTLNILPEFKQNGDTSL", "values": [{"measurement": "log2 fold change", "setting": "vorinostat", "result": 0.04}, {"measurement": "log2 fold change", "setting": "silmitasertib", "result": 0.13}, {"measurement": "log2 fold change", "setting": "entospletinib", "result": -0.064}]}, {"target": "ORC2 (UniProt Q13416)", "values": [{"measurement": "log2 fold change", "setting": "[1]", "result": 0}, {"measurement": "log2 fold change", "setting": "vorinostat", "result": "-0.285 (active)"}, {"measurement": "log2 fold change", "setting": "silmitasertib", "result": 0.007}, {"measurement": "log2 fold change", "setting": "[2]", "result": 0.049}, {"measurement": "log2 fold change", "setting": "entospletinib", "result": 0.021}]}, {"target": "PARG (UniProt Q86W56)", "values": [{"measurement": "log2 fold change", "setting": "[1]", "result": 0.006}, {"measurement": "log2 fold change", "setting": "vorinostat", "result": "-0.363 (active)"}, {"measurement": "log2 fold change", "setting": "silmitasertib", "result": -0.035}, {"measurement": "log2 fold change", "setting": "[2]", "result": 0.018}, {"measurement": "log2 fold change", "setting": "entospletinib", "result": 0.006}]}, {"target": "NEXN (UniProt Q0ZGT2)", "sequence (Q0ZGT2 whole entry, looked up)": "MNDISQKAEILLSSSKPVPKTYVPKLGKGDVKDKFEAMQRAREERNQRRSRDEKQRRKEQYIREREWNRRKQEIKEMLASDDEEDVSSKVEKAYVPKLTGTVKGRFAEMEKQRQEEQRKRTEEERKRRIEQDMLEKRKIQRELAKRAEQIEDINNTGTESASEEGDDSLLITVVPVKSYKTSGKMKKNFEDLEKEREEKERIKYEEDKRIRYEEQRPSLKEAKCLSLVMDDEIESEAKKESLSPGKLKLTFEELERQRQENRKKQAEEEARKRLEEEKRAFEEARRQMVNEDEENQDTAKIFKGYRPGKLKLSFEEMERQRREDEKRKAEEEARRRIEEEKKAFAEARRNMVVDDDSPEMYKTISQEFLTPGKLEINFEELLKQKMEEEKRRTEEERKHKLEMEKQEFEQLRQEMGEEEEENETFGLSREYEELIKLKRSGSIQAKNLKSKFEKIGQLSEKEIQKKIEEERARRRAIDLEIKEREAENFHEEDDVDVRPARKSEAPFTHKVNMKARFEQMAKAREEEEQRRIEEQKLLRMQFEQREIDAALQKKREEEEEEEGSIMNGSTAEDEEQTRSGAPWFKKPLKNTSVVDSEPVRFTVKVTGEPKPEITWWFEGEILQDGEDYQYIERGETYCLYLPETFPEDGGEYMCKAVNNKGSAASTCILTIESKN", "values": [{"measurement": "log2 fold change", "setting": "[1]", "result": 0.144}, {"measurement": "log2 fold change", "setting": "vorinostat", "result": -0.335}, {"measurement": "log2 fold change", "setting": "silmitasertib", "result": -0.038}, {"measurement": "log2 fold change", "setting": "entospletinib", "result": 0.042}]}, {"target": "OPA1 isoform 2 (UniProt O60313)", "sequence (O60313 whole entry, looked up)": "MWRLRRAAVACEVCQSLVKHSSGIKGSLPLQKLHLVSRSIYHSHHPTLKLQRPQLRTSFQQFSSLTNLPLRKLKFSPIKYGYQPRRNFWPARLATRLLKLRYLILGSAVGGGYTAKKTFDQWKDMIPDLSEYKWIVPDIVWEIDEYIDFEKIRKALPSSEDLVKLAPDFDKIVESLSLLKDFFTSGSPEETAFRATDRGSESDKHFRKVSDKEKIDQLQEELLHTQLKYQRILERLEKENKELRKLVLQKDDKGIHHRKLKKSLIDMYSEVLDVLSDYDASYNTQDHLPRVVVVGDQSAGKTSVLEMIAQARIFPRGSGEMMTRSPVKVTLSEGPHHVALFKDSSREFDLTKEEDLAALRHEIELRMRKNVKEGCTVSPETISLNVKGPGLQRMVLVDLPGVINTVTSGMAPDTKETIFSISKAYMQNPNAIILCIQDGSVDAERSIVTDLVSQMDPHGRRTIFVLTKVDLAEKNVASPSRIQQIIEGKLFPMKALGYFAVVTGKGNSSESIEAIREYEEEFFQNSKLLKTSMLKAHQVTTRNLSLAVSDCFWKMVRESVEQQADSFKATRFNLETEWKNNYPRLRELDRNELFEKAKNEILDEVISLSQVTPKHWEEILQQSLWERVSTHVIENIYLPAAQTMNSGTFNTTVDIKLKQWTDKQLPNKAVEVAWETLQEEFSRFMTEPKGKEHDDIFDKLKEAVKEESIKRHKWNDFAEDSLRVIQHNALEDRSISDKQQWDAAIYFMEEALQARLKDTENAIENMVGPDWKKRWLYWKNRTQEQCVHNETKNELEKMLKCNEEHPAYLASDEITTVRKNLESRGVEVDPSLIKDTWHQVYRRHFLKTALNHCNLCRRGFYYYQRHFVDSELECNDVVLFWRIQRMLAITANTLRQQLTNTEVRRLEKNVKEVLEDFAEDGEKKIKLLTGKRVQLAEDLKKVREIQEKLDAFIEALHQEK", "values": [{"measurement": "log2 fold change", "setting": "[1]", "result": 0.002}, {"measurement": "log2 fold change", "setting": "vorinostat", "result": 0.014}, {"measurement": "log2 fold change", "setting": "silmitasertib", "result": 0.027}, {"measurement": "log2 fold change", "setting": "[2]", "result": 0.009}, {"measurement": "log2 fold change", "setting": "entospletinib", "result": -0.004}]}, {"target": "MTA3 (UniProt Q9BTC8)", "sequence (Q9BTC8 whole entry, looked up)": "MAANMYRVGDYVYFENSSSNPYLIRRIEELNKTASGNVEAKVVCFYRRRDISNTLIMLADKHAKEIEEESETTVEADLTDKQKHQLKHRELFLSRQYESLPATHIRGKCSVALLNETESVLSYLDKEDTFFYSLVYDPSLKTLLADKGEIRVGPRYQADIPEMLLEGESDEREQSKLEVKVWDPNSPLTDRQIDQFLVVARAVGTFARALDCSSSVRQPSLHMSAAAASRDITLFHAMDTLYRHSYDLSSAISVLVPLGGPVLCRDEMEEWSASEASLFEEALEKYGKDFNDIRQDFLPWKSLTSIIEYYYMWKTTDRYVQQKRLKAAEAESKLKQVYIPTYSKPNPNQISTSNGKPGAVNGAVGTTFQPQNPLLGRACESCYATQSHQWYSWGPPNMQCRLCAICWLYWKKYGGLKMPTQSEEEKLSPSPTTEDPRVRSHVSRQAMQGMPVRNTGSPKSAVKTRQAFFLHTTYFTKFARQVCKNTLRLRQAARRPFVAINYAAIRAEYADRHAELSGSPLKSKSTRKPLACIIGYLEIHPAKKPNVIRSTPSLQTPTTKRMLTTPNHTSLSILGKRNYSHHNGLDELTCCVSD", "values": [{"measurement": "log2 fold change", "setting": "[1]", "result": 0.021}, {"measurement": "log2 fold change", "setting": "vorinostat", "result": "-0.278 (active)"}, {"measurement": "log2 fold change", "setting": "silmitasertib", "result": -0.017}, {"measurement": "log2 fold change", "setting": "[2]", "result": -0.021}, {"measurement": "log2 fold change", "setting": "entospletinib", "result": 0.012}]}, {"target": "MYH6 (UniProt P13533)", "sequence (P13533 whole entry, looked up)": "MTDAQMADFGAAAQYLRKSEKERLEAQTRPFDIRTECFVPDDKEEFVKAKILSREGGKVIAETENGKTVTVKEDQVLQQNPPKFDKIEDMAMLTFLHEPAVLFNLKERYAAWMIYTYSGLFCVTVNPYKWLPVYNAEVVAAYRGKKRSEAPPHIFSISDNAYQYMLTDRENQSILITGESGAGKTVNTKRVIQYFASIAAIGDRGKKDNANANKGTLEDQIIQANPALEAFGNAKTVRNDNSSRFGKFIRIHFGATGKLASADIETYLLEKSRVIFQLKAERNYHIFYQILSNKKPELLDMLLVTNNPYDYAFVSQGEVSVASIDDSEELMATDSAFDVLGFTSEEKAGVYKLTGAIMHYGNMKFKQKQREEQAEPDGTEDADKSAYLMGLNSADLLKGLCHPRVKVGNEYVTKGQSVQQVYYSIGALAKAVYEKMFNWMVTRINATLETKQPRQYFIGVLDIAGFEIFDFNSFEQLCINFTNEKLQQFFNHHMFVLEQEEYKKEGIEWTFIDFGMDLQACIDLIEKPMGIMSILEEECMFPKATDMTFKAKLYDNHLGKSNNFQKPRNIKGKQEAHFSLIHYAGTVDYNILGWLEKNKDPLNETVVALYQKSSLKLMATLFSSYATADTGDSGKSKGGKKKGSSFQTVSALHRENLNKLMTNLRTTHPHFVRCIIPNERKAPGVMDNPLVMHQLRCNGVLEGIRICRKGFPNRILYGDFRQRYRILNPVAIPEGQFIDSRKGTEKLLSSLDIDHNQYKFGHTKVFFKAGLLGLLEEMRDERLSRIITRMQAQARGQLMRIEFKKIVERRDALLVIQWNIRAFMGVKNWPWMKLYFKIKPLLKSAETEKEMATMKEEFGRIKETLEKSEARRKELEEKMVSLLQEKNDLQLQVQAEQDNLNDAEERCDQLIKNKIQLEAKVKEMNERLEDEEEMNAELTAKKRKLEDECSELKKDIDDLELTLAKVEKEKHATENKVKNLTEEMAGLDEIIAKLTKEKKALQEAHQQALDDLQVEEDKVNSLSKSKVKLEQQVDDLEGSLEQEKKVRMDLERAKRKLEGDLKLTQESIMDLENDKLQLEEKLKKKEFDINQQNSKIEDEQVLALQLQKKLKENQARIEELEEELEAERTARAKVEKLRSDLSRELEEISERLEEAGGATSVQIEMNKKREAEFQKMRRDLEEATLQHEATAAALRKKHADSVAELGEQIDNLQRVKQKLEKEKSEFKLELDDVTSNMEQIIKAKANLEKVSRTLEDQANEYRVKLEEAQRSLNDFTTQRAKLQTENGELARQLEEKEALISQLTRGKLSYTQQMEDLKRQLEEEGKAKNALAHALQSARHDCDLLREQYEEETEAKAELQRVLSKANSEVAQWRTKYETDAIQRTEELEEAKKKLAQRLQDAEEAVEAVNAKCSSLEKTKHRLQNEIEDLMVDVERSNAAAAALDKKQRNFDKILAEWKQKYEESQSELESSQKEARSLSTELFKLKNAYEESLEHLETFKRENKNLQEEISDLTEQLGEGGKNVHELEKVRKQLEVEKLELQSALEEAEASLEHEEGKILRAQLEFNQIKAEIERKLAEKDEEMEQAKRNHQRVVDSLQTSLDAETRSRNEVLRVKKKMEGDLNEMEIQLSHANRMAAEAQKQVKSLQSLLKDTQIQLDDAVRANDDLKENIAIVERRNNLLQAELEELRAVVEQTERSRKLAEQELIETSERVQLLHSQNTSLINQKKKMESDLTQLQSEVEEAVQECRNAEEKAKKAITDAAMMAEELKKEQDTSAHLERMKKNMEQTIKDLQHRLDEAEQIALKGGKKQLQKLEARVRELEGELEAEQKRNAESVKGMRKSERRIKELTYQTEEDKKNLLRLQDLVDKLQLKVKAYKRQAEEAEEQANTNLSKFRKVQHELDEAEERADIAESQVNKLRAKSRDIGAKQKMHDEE", "values": [{"measurement": "log2 fold change", "setting": "vorinostat", "result": 0.209}, {"measurement": "log2 fold change", "setting": "silmitasertib", "result": -0.053}, {"measurement": "log2 fold change", "setting": "[2]", "result": 0.188}, {"measurement": "log2 fold change", "setting": "entospletinib", "result": 0.102}]}, {"target": "NDUFA4 (UniProt O00483)", "sequence (O00483 whole entry, looked up)": "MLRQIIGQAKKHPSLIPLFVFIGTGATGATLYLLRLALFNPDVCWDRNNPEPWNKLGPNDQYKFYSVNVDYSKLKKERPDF", "values": [{"measurement": "log2 fold change", "setting": "[1]", "result": -0.041}, {"measurement": "log2 fold change", "setting": "vorinostat", "result": -0.017}, {"measurement": "log2 fold change", "setting": "silmitasertib", "result": -0.004}, {"measurement": "log2 fold change", "setting": "[2]", "result": 0.01}, {"measurement": "log2 fold change", "setting": "entospletinib", "result": -0.029}]}, {"target": "NR2F2 (UniProt P24468)", "values": [{"measurement": "log2 fold change", "setting": "vorinostat", "result": "-0.389 (active)"}, {"measurement": "log2 fold change", "setting": "silmitasertib", "result": 0.176}, {"measurement": "log2 fold change", "setting": "[2]", "result": 0.017}]}, {"target": "NUDT5 (UniProt Q9UKK9)", "values": [{"measurement": "log2 fold change", "setting": "[1]", "result": -0.018}, {"measurement": "log2 fold change", "setting": "vorinostat", "result": 0.1}, {"measurement": "log2 fold change", "setting": "silmitasertib", "result": -0.021}, {"measurement": "log2 fold change", "setting": "[2]", "result": 0.02}, {"measurement": "log2 fold change", "setting": "entospletinib", "result": 0.012}]}, {"target": "NSA2 (UniProt O95478)", "values": [{"measurement": "log2 fold change", "setting": "[1]", "result": 0.035}, {"measurement": "log2 fold change", "setting": "vorinostat", "result": -0.073}, {"measurement": "log2 fold change", "setting": "silmitasertib", "result": -0.042}, {"measurement": "log2 fold change", "setting": "entospletinib", "result": 0.208}]}, {"target": "NCKAP1L (UniProt P55160)", "values": [{"measurement": "log2 fold change", "setting": "[1]", "result": 0.288}, {"measurement": "log2 fold change", "setting": "vorinostat", "result": "-0.444 (active)"}, {"measurement": "log2 fold change", "setting": "silmitasertib", "result": -0.039}, {"measurement": "log2 fold change", "setting": "[2]", "result": -0.001}, {"measurement": "log2 fold change", "setting": "entospletinib", "result": 0.029}]}, {"target": "NFAT5 isoform 4 (UniProt O94916)", "values": [{"measurement": "log2 fold change", "setting": "[2]", "result": -0.062}]}, {"target": "NAA16 (UniProt Q6N069)", "values": [{"measurement": "log2 fold change", "setting": "[1]", "result": 0.43}, {"measurement": "log2 fold change", "setting": "entospletinib", "result": -0.018}]}, {"target": "NUDT5 (UniProt C9JYY9)", "values": [{"measurement": "log2 fold change", "setting": "vorinostat", "result": -0.041}, {"measurement": "log2 fold change", "setting": "silmitasertib", "result": 0.129}, {"measurement": "log2 fold change", "setting": "entospletinib", "result": 0.01}]}, {"target": "NUP188 (UniProt Q5SRE5)", "values": [{"measurement": "log2 fold change", "setting": "[1]", "result": -0.002}, {"measurement": "log2 fold change", "setting": "vorinostat", "result": "-0.36 (active)"}, {"measurement": "log2 fold change", "setting": "silmitasertib", "result": 0.073}, {"measurement": "log2 fold change", "setting": "[2]", "result": -0.009}, {"measurement": "log2 fold change", "setting": "entospletinib", "result": -0.003}]}]}
